# Results from article PMC5540273 (PLoS ONE, 2017).
# “And” between values parts separate entries of the source, which are not always exact repeats. Equal entries are not always repeated. Where two headings read alike, the source gives them in different places.
# Tests used:
# [1] = system: MYO3B; settings: concentration: 1 μM, replicates: in singlicate, n = 1
# [2] = system: T1, NDR1; settings: concentration: 1 μM, replicates: in singlicate, n = 1
# T1 construct: gene STK38
# [3] = system: NDR2; settings: concentration: 1 μM, replicates: in singlicate, n = 1
# [4] = system: NEK10; settings: concentration: 1 μM, replicates: in singlicate, n = 1
# [5] = system: NEK11; settings: concentration: 1 μM, replicates: in singlicate; n = 1
# [6] = system: NEK1; settings: concentration: 1 μM, replicates: in singlicate, n = 1
# [7] = system: NEK2; settings: concentration: 1 μM, replicates: in singlicate, n = 1
# [8] = system: NEK3; settings: concentration: 1 μM, replicates: in singlicate, n = 1
# [9] = system: NEK4; settings: concentration: 1 μM, replicates: in singlicate, n = 1
# [10] = system: NEK5; settings: concentration: 1 μM, replicates: in singlicate, n = 1
# [11] = system: NEK6; settings: concentration: 1 μM, replicates: in singlicate, n = 1
# [12] = system: NEK7; settings: concentration: 1 μM, replicates: in singlicate; n = 1
# [13] = system: NEK9; settings: concentration: 1 μM, replicates: in singlicate, n = 1
# [14] = system: T2, NIK; settings: concentration: 1 μM, replicates: in singlicate, n = 1
# T2 construct: gene MAP3K14
# [15] = system: T3, NIM1; settings: concentration: 1 μM, replicates: in singlicate, n = 1
# T3 construct: gene MGC42105
# [16] = system: NLK; settings: concentration: 1 μM, replicates: in singlicate, n = 1
# [17] = system: T4, OSR1; settings: concentration: 1 μM, replicates: in singlicate, n = 1
# T4 construct: gene OXSR1
# [18] = system: PAK1; settings: concentration: 1 μM, replicates: in singlicate, n = 1
# [19] = system: PAK2; settings: concentration: 1 μM, replicates: in singlicate, n = 1
# [20] = system: PAK3; settings: concentration: 1 μM, replicates: in singlicate, n = 1
# 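Also: KINOMEscan kinase panel screen.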
compound,measurement,setting,value
CC(C)(CN)c1nc(-c2ccc(Cl)c(O)c2)c(-c2ccncc2)[nH]1.O=C(O)C(F)(F)F [SB-477794],%Inh,[1]; 1 µM,0% and 47%
same,%Inh,[2]; 1 µM,40% and 49%
same,%Inh,[3]; 1 µM,63% and 52%
same,%Inh,[4]; 1 µM,19% and 24%
same,%Inh,[5],0%
same,%Inh,[6]; 1 µM,0% and 100%
same,%Inh,[7]; 1 µM,12% and 0%
same,%Inh,[8]; 1 µM,26% and 0%
same,%Inh,[9]; 1 µM,21% and 10%
same,%Inh,[10]; 1 µM,13% and 3%
same,%Inh,[11]; 1 µM,0% and 2%
same,%Inh,[12],0%
same,%Inh,[13]; 1 µM,0% and 11%
same,%Inh,[14]; 1 µM,0% and 3%
same,%Inh,[15]; 1 µM,4% and 0%
same,%Inh,[16]; 1 µM,98.1% and 98.4%
same,%Inh,[17]; 1 µM,4% and 0%
same,%Inh,[18]; 1 µM,23% and 11%
same,%Inh,[19]; 1 µM,1% and 0%
same,%Inh,[20]; 1 µM,35% and 39%
Fc1ccc(-c2ncn(CCCN3CCOCC3)c2-c2ccccn2)cc1 [SB-211742],%Inh,[1],10%
same,%Inh,[2],13%
same,%Inh,[3],0%
same,%Inh,[4],0%
same,%Inh,[5],0%
same,%Inh,[6],0%
same,%Inh,[7],7%
same,%Inh,[8],28%
same,%Inh,[9],0%
same,%Inh,[10],16%
same,%Inh,[11],15%
same,%Inh,[12],0%
same,%Inh,[13],0%
same,%Inh,[14],0%
same,%Inh,[15],0%
same,%Inh,[16],0%
same,%Inh,[17],0%
same,%Inh,[18],0%
same,%Inh,[19],0%
same,%Inh,[20],0%
O=c1cc(N2CCOCC2)nc2n(Cc3cccc4ccccc34)ccn12 [GSK2333389],%Inh,[1],0%
same,%Inh,[2],0%
same,%Inh,[3],0%
same,%Inh,[4],0%
same,%Inh,[5],0%
same,%Inh,[6],0%
same,%Inh,[7],6%
same,%Inh,[8],0%
same,%Inh,[9],6%
same,%Inh,[10],0%
same,%Inh,[11],0%
same,%Inh,[12],13%
same,%Inh,[13],14%
same,%Inh,[14],0%
same,%Inh,[15],8%
same,%Inh,[16],0%
same,%Inh,[17],5%
same,%Inh,[18],13%
same,%Inh,[19],3%
same,%Inh,[20],10%
COc1ccc(Nc2ncc(C#N)c(Nc3ccccc3C(N)=O)n2)cc1N1CCN(C)CC1.Cl [GSK1558669],%Inh,[1],0%
same,%Inh,[2],98.8%
same,%Inh,[3],75%
same,%Inh,[4],94.1%
same,%Inh,[5],97.5%
same,%Inh,[6],91.6%
same,%Inh,[7],99.6%
same,%Inh,[8],93.5%
same,%Inh,[9],94.7%
same,%Inh,[10],100%
same,%Inh,[11],99.9%
same,%Inh,[12],97.4%
same,%Inh,[13],98.2%
same,%Inh,[14],96.6%
same,%Inh,[15],99.9%
same,%Inh,[16],71%
same,%Inh,[17],100%
same,%Inh,[18],91.2%
same,%Inh,[19],96.9%
same,%Inh,[20],100%
